In PubChem BioAssay:
Several values for one entry are separate records, joined by “and”; a condition that tells them apart may be missing. Equal values may be shown once. Records with an inconclusive call do not appear. Activity calls are given as the source filed them.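 The calls were made as follows, unless noted: active = normalized viability below 100% at a tested concentration; inactive = the rest.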

Key:
[1] = growth inhibition, single agents and combos, HTB85, cell-based, BGB or cisplatin IC20 combos, synergistic combos for chromothripsis tumors (AID 1671453); conditions: HTB85 osteosarcoma cells, drug combinations, stronger effect = higher value;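 also: cells exposed for 96 hours before readout; 0% = vehicle DMSO and 100% = high DMSO killing control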
[2] = growth inhibition, single agents and combos, CRL2098, cell-based, BGB or cisplatin IC20 combos, synergistic combos for chromothripsis tumors (AID 1671454; in the data active = inhibition above about 80%;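 also: cells exposed for 96 h before readout; 0% = vehicle DMSO and 100% = killing by high DMSO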); conditions: CRL2098 osteosarcoma cells, drug combinations, stronger effect = higher value
[3] = growth inhibition, single agents and combos, HD-MB03, cell-based, BGB or cisplatin IC20 combos, synergistic combos for chromothripsis tumors (AID 1671455; in the data active = inhibition above about 83%;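 also: 0% = vehicle DMSO and 100% = high DMSO as cytotoxic control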); conditions: HD-MB03 medulloblastoma cells, stronger effect = higher value
[4] = growth inhibition, single agents and combos, UWB1.289, cell-based, BGB or cisplatin combos, synergistic combos for chromothripsis tumors (AID 1671456; in the data active = inhibition above about 80%;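 also: cells exposed to compound for four days; 0% = vehicle DMSO and 100% = killing by high DMSO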); conditions: UWB1.289 ovarian carcinoma cells, stronger effect = higher value
[5] = growth inhibition, single agents and combos, LFS_MB_2R, cell-based, cisplatin combos, synergistic combos for chromothripsis tumors (AID 1671457; in the data active = inhibition above about 80%;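 also: cells exposed to compound for four days before readout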); conditions: LFS_MB_2R medulloblastoma cells, stronger effect = higher value
[6] = growth inhibition, MDA-MB-436, cell-based, BGB or cisplatin combos, synergistic combos for chromothripsis tumors (AID 1671458; call rule not given here;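 also: cells exposed for 96 hours; 0% = vehicle DMSO and 100% = killing by high DMSO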); conditions: MDA-MB-436 breast carcinoma growth inhibition, drug combinations, stronger effect = higher value
[7] = UWB1.289_BRCA1 ovarian cancer growth, cell-based, BGB or cisplatin combinations (AID 1671459; in the data active = inhibition above about 80%); conditions: UWB1.289 BRCA1 ovarian carcinoma, drug combinations, stronger effect = higher value
[8] = drug combination toxicity in non-malignant astrocytes – cell-based, BGB or cisplatin IC20 combos, cytotoxicity control for chromothriptic childhood tumor combination screen (AID 1671460; in the data active = inhibition above about 80%;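 also: cells exposed to compounds for 96 hours before viability readout; 0% = vehicle and 100% = killing control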); conditions: Human astrocytes, viability inhibition, drug combinations, at 0.5 µM, stronger effect = higher value
[9] = BT084 cell growth, single and combined drugs, ICGC_MB145, cisplatin and BGB IC40 combos (AID 1671461; in the data active = inhibition above about 80%;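 also: cells exposed to drugs for 96 hours; 0% = vehicle DMSO and 100% = high DMSO full killing control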); conditions: BT084 medulloblastoma cells, drug combinations, stronger effect = higher value
[10] = RCMB18 cell growth, single agent and combined, cisplatin and BGB IC40 combos (AID 1671462; in the data active = inhibition above about 80%;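 also: cells exposed to compound for four days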); conditions: RCMB18 medulloblastoma cells, stronger effect = higher value
[11] = CRL1545 cell growth, single agent and combined, cisplatin and BGB IC20 combos (AID 1671464; in the data active = inhibition above about 80%;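 also: cells exposed to compound for 96 hours before readout; 0% = vehicle DMSO and 100% = high DMSO killing control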); conditions: CRL1545 osteosarcoma cells, stronger effect = higher value
[12] = viability loss in pontine glioma line – cell-based, SU-DIPG-XIII, MIPE5.0, CellTiter-Glo, qHTS, dose response (AID 1347064; cut-off not given, nearly all actives have AC50 up to about 23 µM;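 as to AC50: cells exposed to compound for 48 hours before the viability read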); conditions: CellTiter-Glo ATP luminescence
[13] = growth inhibition of DIPG cells – cell-based, MIPE5.0 library, qHTS (AID 1347068; cut-off not given, nearly all actives have IC50 up to about 30 µM); conditions: SU-DIPG-XXV viability
[14] = viability loss in pontine glioma line – cell-based, SU-DIPG-XXV, MIPE5.0, CellTiter-Glo, qHTS, dose response (AID 1347065; cut-off not given, nearly all actives have AC50 up to about 26 µM;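 also: cells exposed to compound for 48 hours before ATP readout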); conditions: CellTiter-Glo ATP luminescence
[15] = growth inhibition of DIPG cells – cell-based, MIPE4.0 library, CellTiter-Glo luminescence, qHTS (AID 1347066; cut-off not given, nearly all actives have AC50 up to about 30 µM;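 also: cells exposed to compound for 48 hours before readout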); conditions: SU-DIPG-VI viability, CellTiter-Glo ATP luminescence
[16] = JHH-DIPG-1 glioma cell viability, MIPE5.0 library, CellTiter-Glo luminescence, qHTS (AID 1347067; cut-off not given, nearly all actives have AC50 up to about 26 µM;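 also: cells exposed to compound for 48 hours before readout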); conditions: JHH-DIPG-1 glioma viability, CellTiter-Glo ATP luminescence
[17] = liver-stage malaria parasite load reduction – cell-based, known kinase inhibitor set, luminescence, hepatoma host viability (AID 624392; call rule not given here;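 also: infected cells incubated roughly two days before readout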); conditions: Plasmodium liver stage in hepatoma cells, luciferase luminescence, concentration not given here; liver cell % of control: measured here: host liver cell viability; parasite % of control: stronger effect = lower value
[18] = viability loss with induced miR-34 in A549 – imaging, A549 dox-inducible miR-34, nuclei and caspase counts, primary screen (AID 1347080;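 active = compounds whose cell count with miR-34 switched on is under 0.7 times the count with it off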); conditions: A549 miR-34 inducible, Hoechst nuclei count, 48 h
[19] = compounds altering HSF1 focus formation in cells – imaging, Selleck Cancer Library (AID 1347162; in the data active = plate-normalised HSF1 focus index below about 0.46); conditions: human cells, HSF1 nuclear foci imaging, at 10 µM; SSMD: measured here: HSF1 foci SSMD mean; cell count: measured here: cell number; plate-normalised HSF1 focus index: stronger effect = lower value
[20] = MELAS cybrid and Rieske KO viability enhancers – cell-based, MELAS cybrids, Rieske KO mouse fibroblasts, CellTiter-Glo, primary screen (AID 1508586;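 active = mean z-score across replicates of 1.96 or higher in either the MELAS or the Rieske mutant cell line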;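 also: z relative to plate mean and SD of compound and empty wells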); conditions: low glucose
[21] = drug combination growth inhibition, ovarian cancer – cell-based, oncology-focused library, rucaparib conditional, profiling panel (AID 1508598); conditions: patient-derived ovarian cancer cells, CellTiter-Glo viability, 144 h, stronger effect = lower value
[22] = measured here: combination with cisplatin, at 0.5 µM

O=c1[nH]c([C@@H]2CCCN2)nc2c1oc1ccc(Cl)cc12
inhibition ([1]; measured here: with cisplatin IC20, at 5 µM): -2.34% | inhibition ([1]; single agent, at 5 µM): -2.45% | inhibition ([2]; at 0.5 µM): -86.2% (inactive) | inhibition ([2]; measured here: combination with BGB at IC20, at 0.5 µM): -77.4% | inhibition ([2]; measured here: combination with cisplatin at IC20, at 0.5 µM): -117% | inhibition ([3]; at 0.5 µM): -12.2% (inactive) | inhibition ([3]; measured here: combo with BGB at IC20, at 0.5 µM): -2.56% | inhibition ([3]; measured here: combo with cisplatin at IC20, at 0.5 µM): -27.5% | inhibition ([4]; at 0.5 µM): -17.8% (inactive) | inhibition ([4]; measured here: inhibition with BGB combination, at 0.05 µM): -12.3% | inhibition ([4]; measured here: inhibition with cisplatin combination, at 0.05 µM): -25.4% | inhibition ([5]; at 0.5 µM): -16% (inactive) | inhibition [5, 22]: -22.2% | inhibition ([5]; measured here: combination with cisplatin, at 5 µM): -24.3% | inhibition ([6]; at 0.5 µM): -35% (inactive) | inhibition ([6]; measured here: BGB combination, at 0.5 µM): -39.6% | inhibition ([6]; measured here: BGB combination, at 5 µM): -62.1% | inhibition ([6]; measured here: cisplatin combination, at 0.5 µM): -52.2% | inhibition ([6]; measured here: cisplatin combination, at 5 µM): -71.9% | inhibition ([7]; BGB combination, concentration series, at 5 µM): -4.02% | inhibition ([7]; at 0.5 µM): -15.4% (inactive) | inhibition ([7]; cisplatin combination, concentration series, at 5 µM): -5.14% | inhibition [8]: 1.64% (inactive) | inhibition ([8]; measured here: combo with BGB IC20): 11.1% | inhibition ([8]; measured here: combo with cisplatin IC20): -0.305% | inhibition ([9]; at 0.5 µM): 18.2% (inactive) | inhibition ([9]; cisplatin combination, at 0.5 µM): 0.765% | inhibition ([9]; cisplatin combination, at 5 µM): -129% | inhibition ([9]; measured here: BGB IC40 combination 0.05 uM, at 0.05 µM): -10.1% | inhibition ([9]; single agent, at 5 µM): 7.55% | inhibition ([10]; at 0.5 µM): -15.8% (inactive) | inhibition ([10]; cisplatin combo, at 5 µM): -8.27% | inhibition ([10]; measured here: BGB IC40 combination, at 0.05 µM): 3.23% | inhibition [10, 22]: -15.3% | inhibition ([10]; single agent, at 5 µM): -12.8% | inhibition ([11]; at 0.5 µM): -44.6% (inactive) | inhibition ([11]; measured here: with BGB IC20 combination, at 0.5 µM): -65.7% | inhibition ([11]; measured here: with cisplatin IC20 combination, at 0.5 µM): -36.2% | inhibition ([11]; single agent, at 0.05 µM): -56% | inhibition ([11]; single agent, at 5 µM): -51.5%

Nc1nc(-c2nn(Cc3ccccc3F)c3ncccc23)ncc1C1CC1
AC50 [12]: 11.8 µM (active) | outcome [13]: inactive

CN1CCC(COc2cnc(-c3cccc(Cn4nc(-c5cccc(C#N)c5)ccc4=O)c3)nc2)CC1
AC50 [14]: 26.3 µM (active) | outcome [15]: inactive | AC50 [16]: 29.5 µM (active)

COc1cc2ncnc(Nc3cccc(Cl)c3F)c2cc1OC(=O)N1CCN(C)C[C@H]1C
outcome [12]: inactive | outcome [13]: inactive

CN(C)CCNC(=O)NC[C@H]1CC[C@@H]2[C@H](O1)c1cc(C(F)(F)F)ccc1N[C@H]2c1ccccc1
AC50 [14]: 0.186 µM (active)

FC(F)(F)c1ccc(CNc2ccc(Cc3c[nH]c4ncc(Cl)cc34)cn2)cn1
outcome [12]: inactive | outcome [16]: inactive | outcome [13]: inactive

C[C@@H](Nc1cc(F)cc(F)c1)c1cc(C(=O)N(C)C)cc2c(=O)cc(N3CCOCC3)oc12
AC50 [14]: 9.34 µM (active)

O=C(Nc1cnccc1Cl)N1CCN(Cc2ccc3c(c2)OC(F)(F)O3)CC1
outcome [12]: inactive | outcome [13]: inactive

CN(C)CCOc1cc(-c2cn[nH]c2)ccc1NC(=O)C1COc2ccccc2O1 (stereo not drawn)
liver cell % of control [17]: 74.6% and 79.4% and 100% | parasite % of control [17]: 63.3% (inactive) and 69.1% (inactive) and 49.5% (inactive) | AC50 [14]: 7.42 µM (active) | outcome [15]: inactive

CNc1nc(Nc2cnn([C@H]3CCN(C4COC4)C[C@@H]3F)c2Cl)ncc1C(F)(F)F
AC50 [14]: 20.9 µM (active)

CN1CCN(c2nc(C3=C(c4c[nH]c5ccccc45)C(=O)NC3=O)c3ccccc3n2)CC1
outcome [12]: inactive | outcome [16]: inactive | outcome [13]: inactive | fold change ([18]; stronger effect = lower value, cell number ratio, induced over uninduced): 0.982 (inactive) | fold change ([18]; measured here: relative caspase fold change +Dox/-Dox): 0.809 | cell count ([18]; measured here: total cells with miR-34 induction, stronger effect = lower value): 8410 | cell count ([18]; measured here: total cells without miR-34 induction): 8570 | SSMD [19]: 1.44 | cell count [19]: 7110 | plate-normalised HSF1 focus index [19]: 1.09 (inactive) | z-score ([20]; MELAS cybrid survival, CellTiter-Glo 48 h, stronger effect = higher value): -0.37 (inactive) | z-score ([20]; Rieske KO mouse fibroblast survival, CellTiter-Glo 72 h): 0.177 | viability ([21]; at 0.000305 µM, OCI-C5x cells, with rucaparib 10 µM, 100% = cells with rucaparib alone): 105% (inactive) | viability ([21]; at 0.000305 µM, OCI-C5x cells, without rucaparib): 102% (inactive) | viability ([21]; at 0.000305 µM, OCI-P5x cells, with rucaparib 20 µM, 100% = cells with rucaparib alone): 96.2% (active) | viability ([21]; at 0.000305 µM, OCI-P5x cells, without rucaparib): 83.9% (active) | viability ([21]; at 0.00122 µM, OCI-C5x cells, with rucaparib 10 µM, 100% = cells with rucaparib alone): 116% (inactive) | viability ([21]; at 0.00122 µM, OCI-C5x cells, without rucaparib): 119% (inactive) | viability ([21]; at 0.00122 µM, OCI-P5x cells, with rucaparib 20 µM, 100% = cells with rucaparib alone): 102% (inactive) | viability ([21]; at 0.00122 µM, OCI-P5x cells, without rucaparib): 88.4% (active) | viability ([21]; at 0.00488 µM, OCI-C5x cells, with rucaparib 10 µM, 100% = cells with rucaparib alone): 112% (inactive) | viability ([21]; at 0.00488 µM, OCI-C5x cells, without rucaparib): 120% (inactive) | viability ([21]; at 0.00488 µM, OCI-P5x cells, with rucaparib 20 µM, 100% = cells with rucaparib alone): 106% (inactive) | viability ([21]; at 0.00488 µM, OCI-P5x cells, without rucaparib): 97.3% (active) | viability ([21]; at 0.0195 µM, OCI-C5x cells, with rucaparib 10 µM, 100% = cells with rucaparib alone): 114% (inactive) | viability ([21]; at 0.0195 µM, OCI-C5x cells, without rucaparib): 122% (inactive) | viability ([21]; at 0.0195 µM, OCI-P5x cells, with rucaparib 20 µM, 100% = cells with rucaparib alone): 102% (inactive) | viability ([21]; at 0.0195 µM, OCI-P5x cells, without rucaparib): 96.2% (active) | viability ([21]; at 0.0781 µM, OCI-C5x cells, with rucaparib 10 µM, 100% = cells with rucaparib alone): 113% (inactive) | viability ([21]; at 0.0781 µM, OCI-C5x cells, without rucaparib): 116% (inactive) | viability ([21]; at 0.0781 µM, OCI-P5x cells, with rucaparib 20 µM, 100% = cells with rucaparib alone): 110% (inactive) | viability ([21]; at 0.0781 µM, OCI-P5x cells, without rucaparib): 101% (inactive) | viability ([21]; at 0.313 µM, OCI-C5x cells, with rucaparib 10 µM, 100% = cells with rucaparib alone): 109% (inactive) | viability ([21]; at 0.313 µM, OCI-C5x cells, without rucaparib): 129% (inactive) | viability ([21]; at 0.313 µM, OCI-P5x cells, with rucaparib 20 µM, 100% = cells with rucaparib alone): 117% (inactive) | viability ([21]; at 0.313 µM, OCI-P5x cells, without rucaparib): 107% (inactive) | viability ([21]; at 1.25 µM, OCI-C5x cells, with rucaparib 10 µM, 100% = cells with rucaparib alone): 114% (inactive) | viability ([21]; at 1.25 µM, OCI-C5x cells, without rucaparib): 122% (inactive) | viability ([21]; at 1.25 µM, OCI-P5x cells, with rucaparib 20 µM, 100% = cells with rucaparib alone): 115% (inactive) | viability ([21]; at 1.25 µM, OCI-P5x cells, without rucaparib): 109% (inactive) | viability ([21]; at 5 µM, OCI-C5x cells, with rucaparib 10 µM, 100% = cells with rucaparib alone): 129% (inactive) | viability ([21]; at 5 µM, OCI-C5x cells, without rucaparib): 135% (inactive) | viability ([21]; at 5 µM, OCI-P5x cells, with rucaparib 20 µM, 100% = cells with rucaparib alone): 141% (inactive) | viability ([21]; at 5 µM, OCI-P5x cells, without rucaparib): 109% (inactive)
